Results on 62 compounds are retold here after PubChem BioAssay (NCATS).

Inconclusive results are not listed. Entries that show only a call come without a potency. Values without a mark were called inactive. Active and inactive are the calls of the source. Calls come from the whole dose curve; as a rule, active = well fitted curve in the direction sought with a large enough effect; inconclusive = small, poorly fitted or top-dose-only effect, or another doubt; inactive = no such curve, though single readings can be large; an effect the other way counts as inactive or inconclusive.

For assay [1], the target named is ATP-dependent 6-phosphofructokinase (Trypanosoma brucei brucei) (UniProt O15648). In words: qHTS Assay to Find Inhibitors of T. brucei phosphofructokinase: hit validation (AID 492961).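 Note: luminescence reports ADP formed as PFK phosphorylates fructose-6-phosphate with ATP; series mostly up to about 51 µM.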 The essentials:
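Compounds titrated; %activity normalized to 0x and 1x enzyme controls, curve-fitted. Readout: ADP-Glo luminescence after 45 min room-temperature reaction of 1.25 nM PFK, 0.1 mM ATP, 0.5 mM F6P, pH 8.0.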
For orientation: qHTS replaces the single test concentration by a dilution series.

Assay [2] deals with Ubiquitin carboxyl-terminal hydrolase 1 (Homo sapiens) (UniProt O94782). In words: Inhibitors of USP1/UAF1: Pilot qHTS (AID 504865). Note: nearly all actives have a fitted effect of over 35% in size. Note: potency is the fitted concentration of half-maximal effect. The method, boiled down: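 In 50mM HEPES pH 7.8 containing 0.5mM EDTA, 1mM TCEP, 0.1 mg/ml BSA and 0.01% Tween-20, 1nM USP1/UAF1 is exposed to compound for 15 min, then Ub-Rho (150nM final) is added and fluorescence is read over time.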
Chain of Ubiquitin carboxyl-terminal hydrolase 1 (Homo sapiens) (O94782 whole entry, looked up): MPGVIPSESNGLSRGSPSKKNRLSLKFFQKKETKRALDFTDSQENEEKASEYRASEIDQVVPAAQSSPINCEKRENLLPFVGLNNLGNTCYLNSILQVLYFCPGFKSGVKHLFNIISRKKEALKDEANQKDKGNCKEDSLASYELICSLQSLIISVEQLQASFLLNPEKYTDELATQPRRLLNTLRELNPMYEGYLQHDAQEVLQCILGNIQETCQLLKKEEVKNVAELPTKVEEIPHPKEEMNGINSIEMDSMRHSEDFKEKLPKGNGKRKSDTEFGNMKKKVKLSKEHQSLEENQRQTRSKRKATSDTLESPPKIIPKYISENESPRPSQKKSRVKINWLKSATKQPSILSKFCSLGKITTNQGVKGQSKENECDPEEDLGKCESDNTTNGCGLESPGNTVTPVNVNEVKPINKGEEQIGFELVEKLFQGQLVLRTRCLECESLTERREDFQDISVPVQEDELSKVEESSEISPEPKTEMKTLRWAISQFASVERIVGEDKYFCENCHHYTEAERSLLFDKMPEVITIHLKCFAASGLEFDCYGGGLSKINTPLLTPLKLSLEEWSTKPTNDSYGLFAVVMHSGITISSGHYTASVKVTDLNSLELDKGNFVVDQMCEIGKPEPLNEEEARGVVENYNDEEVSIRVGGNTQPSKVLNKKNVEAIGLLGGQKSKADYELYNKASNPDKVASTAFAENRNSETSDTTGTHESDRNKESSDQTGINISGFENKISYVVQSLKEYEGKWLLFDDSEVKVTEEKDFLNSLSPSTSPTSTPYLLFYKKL

Chain of ATP-dependent 6-phosphofructokinase (Trypanosoma brucei brucei) (O15648 whole entry, looked up): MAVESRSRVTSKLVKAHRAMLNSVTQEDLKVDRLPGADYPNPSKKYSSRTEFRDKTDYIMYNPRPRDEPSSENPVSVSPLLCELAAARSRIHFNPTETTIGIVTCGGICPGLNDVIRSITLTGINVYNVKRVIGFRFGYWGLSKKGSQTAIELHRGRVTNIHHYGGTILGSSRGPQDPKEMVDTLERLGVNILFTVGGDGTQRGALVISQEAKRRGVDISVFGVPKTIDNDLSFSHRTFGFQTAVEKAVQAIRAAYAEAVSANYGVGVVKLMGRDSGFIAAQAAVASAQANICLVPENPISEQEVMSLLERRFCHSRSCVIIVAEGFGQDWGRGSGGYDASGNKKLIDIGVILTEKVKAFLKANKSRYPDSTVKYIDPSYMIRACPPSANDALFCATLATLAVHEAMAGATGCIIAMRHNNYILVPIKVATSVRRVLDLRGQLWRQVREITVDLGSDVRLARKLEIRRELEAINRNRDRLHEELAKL

On to `Cc1cc(-n2nc3ccc(Cl)cc3n2)c(O)c(C(C)(C)C)c1`, for which the compound was classed as inactive in assay [1]. Besides, the Potency entry in assay [2] is “inactive”.

In the case of `Cc1[nH]c(C)c(Cl)c(=O)c1Cl`, the compound was classed as inactive in assay [1]. Besides, the Potency result in assay [2] was “inactive”.

As to `CCOc1cc(NC(C)=O)ccc1C(=O)OC`, the compound was classed as inactive in assay [1]. The Potency result in assay [2] was “inactive”.

As to `O=C(O)Cc1ccc(CCNS(=O)(=O)c2ccc(Cl)cc2)cc1`, the compound was classed as inactive in assay [1]. Further, in assay [2], the Potency result is “inactive”.

Consider `CCN(CC)CCOC(=O)C(c1ccccc1)c1ccccc1`, for which, in assay [1], the call was inactive. For the same compound, in assay [2], the Potency result is “inactive”.

As to `NC(N)=NCCN1CCCCCCC1`, in assay [1], the compound was called inactive. In addition, the Potency result in assay [2] was “inactive”.

For the compound `NC(=O)CC[C@@H](N)C(=O)O`, the compound was called inactive in assay [1]. Moreover, the Potency result in assay [2] is “inactive”.

Regarding `CC(=O)OC[C@H]1O[C@@](COC(C)=O)(O[C@H]2O[C@H](COC(C)=O)[C@@H](OC(C)=O)[C@H](OC(C)=O)[C@H]2OC(C)=O)[C@@H](OC(C)=O)[C@@H]1OC(C)=O`, the outcome in assay [1] was inactive. Further, in assay [2], the Potency entry was “inactive”.

In the case of `CC[N+](C)(CC)CCOC(=O)C1c2ccccc2Oc2ccccc21`, in assay [1], the outcome was inactive. Besides, in assay [2], the Potency result was “inactive”.

For the compound `Cc1cc(OI)c(C(C)C)cc1-c1cc(C(C)C)c(OI)cc1C`, in assay [1], the call was inactive. In addition, the Potency result in assay [2] was “inactive”.

Regarding `CCS(=O)(=O)CCn1c([N+](=O)[O-])cnc1C`, the outcome in assay [1] was inactive. The Potency result in assay [2] is “inactive”.

With `NCC1CCC(C(=O)Oc2ccc(CCC(=O)O)cc2)CC1` (centres undefined), the compound was called inactive in assay [1]. Moreover, the Potency result in assay [2] is “inactive”.

Turning to `COc1ccc2cc(CCC(C)=O)ccc2c1`, the compound was called inactive in assay [1]. In assay [2], the Potency result was “inactive”.

For the compound `O=C(O)Cc1cn(-c2ccccc2)nc1-c1ccc(Cl)cc1`, in assay [1], the call was inactive. Moreover, the Potency result in assay [2] was “inactive”.

Consider `CC(=O)NCc1c(I)c(NC(C)=O)c(I)c(C(=O)O)c1I`, for which the outcome in assay [1] was inactive. Further, the Potency entry in assay [2] is “inactive”.

On to `Cc1ccc(S(=O)(=O)NC(=O)NC2CCCCCCC2)cc1`, for which, in assay [1], the compound was classed as inactive. Besides, in assay [2], the Potency result is “inactive”.

Take `COc1cc(C(=O)NCCCCCC(=O)O)cc(OC)c1OC`: the compound was classed as inactive in assay [1]. The Potency result in assay [2] is “inactive”.

Regarding `Nc1c2c(nc3c1CCC3)CCCC2`, the result in assay [1] was inactive. Further, the Potency result in assay [2] is “inactive”.

Regarding `CCc1cccc(CC)c1NC(=O)CN(CC(=O)O)CC(=O)O`, the outcome in assay [1] was inactive. Moreover, the Potency entry in assay [2] is “inactive”.

In the case of `COc1cc(O)cc(O)c1`, the result in assay [1] was inactive. Also, the Potency result in assay [2] was “inactive”.

As for `Cc1onc(-c2ccccc2)c1-c1ccc(S(N)(=O)=O)cc1`, in assay [1], the compound was classed as inactive. Also, the Potency result in assay [2] was “inactive”.

`CC(C)C[C@@H](N)C(=O)O`: the call in assay [1] was inactive. The Potency entry in assay [2] was “inactive”.

Regarding `NS(=O)(=O)c1cc2c(cc1C(F)(F)F)NCNS2(=O)=O`, the compound was classed as inactive in assay [1]. In assay [2], the Potency result is “inactive”.

For the compound `NS(=O)(=O)c1ccc(NC(=O)CCC(=O)O)cc1`, the compound was classed as inactive in assay [1]. For the same compound, the Potency entry in assay [2] was “inactive”.

In the case of `O=C(O)c1cc(=O)c2ccccc2o1`, the result in assay [1] was inactive. Besides, in assay [2], the Potency entry is “inactive”.

Regarding `Cc1ncc(CO)c(CN)c1O`, the call in assay [1] was inactive. Further, the Potency result in assay [2] was “inactive”.

`COc1ccccc1Oc1c(NS(=O)(=O)c2ccc(C(C)(C)C)cc2)nc(-c2ncccn2)nc1OCCO`: the compound was classed as inactive in assay [1]. For the same compound, the Potency entry in assay [2] was “inactive”.

Consider `Nc1ncnc(Nc2ccccc2)n1`, for which the compound was called inactive in assay [1]. In addition, the Potency result in assay [2] was “inactive”.

Take `C[C@H]1COc2c(C3(N)CC3)c(F)cc3c(=O)c(C(=O)O)cn1c23`: the result in assay [1] was inactive. Besides, the Potency entry in assay [2] is “inactive”.

On to `CC(C(=O)O)c1ccc2c(c1)Cc1cccnc1O2` (centres undefined), for which, in assay [1], the outcome was inactive. In addition, the Potency result in assay [2] was “inactive”.

`COC(=O)c1cccnc1`: in assay [1], the result was inactive. In assay [2], the Potency result is “inactive”.

For `CC(=O)Oc1cccc(C)c1`, the compound was classed as inactive in assay [1]. In assay [2], the Potency result is “inactive”.

`N[C@@H](Cc1ccc(O)cc1)C(=O)O`: in assay [1], the result was inactive. Further, in assay [2], the Potency entry was “inactive”.

`O=C(O)CCC(=O)O`: the outcome in assay [1] was inactive. Besides, the Potency result in assay [2] is “inactive”.

On to `O=C1CC[C@@H](C(=O)O)N1`, for which, in assay [1], the compound was called inactive. Further, in assay [2], the Potency entry is “inactive”.

As to `Cc1ccc(S(=O)(=O)NC(=O)NC2CCCCC2)cc1`, the call in assay [1] was inactive. Besides, in assay [2], the Potency entry is “inactive”.

Regarding `CCCCCCCCCCCCCCCCN`, in assay [1], the result was inactive. Further, the Potency entry in assay [2] was “inactive”.

Take `O=C(O)COC(=O)Cc1ccccc1Nc1c(Cl)cccc1Cl`: the result in assay [1] was inactive. The Potency entry in assay [2] is “inactive”.

In the case of `NNC(=O)CP(=O)(c1ccccc1)c1ccccc1`, the call in assay [1] was inactive. Moreover, the Potency entry in assay [2] is “inactive”.

Consider `Nc1ccncc1N`, for which the compound was classed as inactive in assay [1]. Moreover, the Potency entry in assay [2] was “inactive”.

`Cc1cc(C)c(NC(=O)CN(CC(=O)O)CC(=O)O)c(C)c1Br`: the compound was called inactive in assay [1]. Besides, the Potency entry in assay [2] is “inactive”.

On to `CCN(CC)CC1CCCCN1CC(=O)N1c2ccccc2C(=O)Nc2cccnc21` (centres undefined), for which the result in assay [1] was inactive. Moreover, the Potency result in assay [2] is “inactive”.

For `COc1ccc(C(=O)NCc2ccc(OCCN(C)C)cc2)cc1OC`, the compound was called inactive in assay [1]. In assay [2], the Potency entry was “inactive”.

`Cc1c(I)c(=O)n(-c2ccccc2)n1C`: the outcome in assay [1] was inactive. The Potency entry in assay [2] is “inactive”.

For the compound `CCOc1ccc(C(=O)OCCN(CC)CC)cc1`, in assay [1], the call was inactive. The Potency result in assay [2] was “inactive”.

As for `NCc1ccc(S(N)(=O)=O)cc1`, the result in assay [1] was inactive. Further, in assay [2], the Potency entry was “inactive”.

Consider `Cc1cc(O)cc(C)c1Cl`, for which the outcome in assay [1] was inactive. Besides, the Potency result in assay [2] was “inactive”.

For `Cc1c(Cn2ccnc2)c2ccccc2n1CCC(=O)O`, the result in assay [1] was inactive. For the same compound, the Potency result in assay [2] was “inactive”.

For the compound `O=c1[nH]c(=O)c2ccccc2o1`, the compound was classed as inactive in assay [1]. Further, the Potency result in assay [2] was “inactive”.

Regarding `CCCCC1(COC(=O)CCC(=O)O)C(=O)N(c2ccccc2)N(c2ccccc2)C1=O`, the outcome in assay [1] was inactive. In assay [2], the Potency result was “inactive”.

As for `CCCNC(C)(C)COC(=O)c1ccccc1`, the call in assay [1] was inactive. Moreover, in assay [2], the Potency result is “inactive”.

As for `O[C@@H]1CO[C@H]2[C@@H]1OC[C@@H]2O`, the compound was classed as inactive in assay [1]. The Potency result in assay [2] is “inactive”.

`CC(=O)Oc1cccc(O)c1`: the result in assay [1] was inactive. In addition, in assay [2], the Potency result was “inactive”.

Consider `O=C(Cn1ccnc1[N+](=O)[O-])NCc1ccccc1`, for which, in assay [1], the compound was classed as inactive. In addition, the Potency entry in assay [2] is “inactive”.

`CCCCCCCCCCCCCCCCC(C(=O)O)C(O)(CC(=O)O)C(=O)O` (centres undefined): the compound was classed as inactive in assay [1]. In assay [2], the Potency is 22.4 µM (active).

Consider `CC(=O)Nc1ccc(OCCOCCOc2ccc(NC(C)=O)cc2)cc1`, for which the call in assay [1] was inactive. Moreover, in assay [2], the Potency entry was “inactive”.

As to `CCOC(N)=O`, the result in assay [1] was inactive. The Potency result in assay [2] was “inactive”.

With `COC(=O)c1ccccc1C(=O)c1ccc(OCCN2CCCCC2)cc1`, the result in assay [1] was inactive. In addition, the Potency entry in assay [2] is “inactive”.

In the case of `OCC(O)CS` (centres undefined), the outcome in assay [1] was inactive. Further, the Potency result in assay [2] is “inactive”.

For the compound `CC(C)=CCC/C(C)=C/CO`, in assay [1], the result was inactive. For the same compound, the Potency entry in assay [2] is “inactive”.

For the compound `NNc1nnc(NN)c2ccccc12`, the compound was classed as inactive in assay [1]. The Potency entry in assay [2] was “inactive”.

Turning to `CCCCCCCC(=O)OCC(O)CO` (centres undefined), the outcome in assay [1] was inactive. The Potency result in assay [2] was “inactive”.
